# The list is not random: actives were taken first. Their share in the collection is about 2.3%.
# TMEM16A inh: blocks the mouse calcium-activated chloride channel TMEM16A; normalized B-score (activity score, 25-100; higher = stronger inhibition) at 10 µM; Q8BHY3; 310,000 compounds, 1.2% hits; AID 588511; HEK293 TMEM16A/YFP iodide influx fluorescence, ionomycin;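 active means ratio plate-corrected score three or more library SD toward inhibition, starting fluorescence score within five deviations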;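 further: score derived from kinetic fluorescence span divided by baseline fluorescence per well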
# TMEM16A act: activators or potentiators of mouse TMEM16A chloride channel; Q8BHY3; HEK293 TMEM16A/YFP-H148Q/I152L, iodide quench fluorescence; active compounds read low; B-score at 10 µM; 340,000 compounds, 0.3% hits; AID 623877;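 active means fluorescence-ratio B-score plate-corrected deviation score at least 3 library SD below zero, with starting fluorescence score within 5 deviations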;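 further: channel opened by trigger with iodide after compound preincubation; score built on the fluorescence ratio of max minus min over baseline; more negative score means more quench and so TMEM16A activation or potentiation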
# CHT inh: inhibitors of human choline transporter CHT. CHT-expressing cells, membrane potential dye, choline response; active compounds read low. B-score at 10 µM. 310,000 compounds, 0.86% hits. AID 488975;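 active means B-score over 3 SD under the library average, and starting fluorescence ratio not unusually high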;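 further: choline stimulus applied at its EC90 after an EC20 pre-addition; B-score computed on integrated fluorescence ratio after choline addition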
# Target sequence (Q9GZV3 whole entry, looked up): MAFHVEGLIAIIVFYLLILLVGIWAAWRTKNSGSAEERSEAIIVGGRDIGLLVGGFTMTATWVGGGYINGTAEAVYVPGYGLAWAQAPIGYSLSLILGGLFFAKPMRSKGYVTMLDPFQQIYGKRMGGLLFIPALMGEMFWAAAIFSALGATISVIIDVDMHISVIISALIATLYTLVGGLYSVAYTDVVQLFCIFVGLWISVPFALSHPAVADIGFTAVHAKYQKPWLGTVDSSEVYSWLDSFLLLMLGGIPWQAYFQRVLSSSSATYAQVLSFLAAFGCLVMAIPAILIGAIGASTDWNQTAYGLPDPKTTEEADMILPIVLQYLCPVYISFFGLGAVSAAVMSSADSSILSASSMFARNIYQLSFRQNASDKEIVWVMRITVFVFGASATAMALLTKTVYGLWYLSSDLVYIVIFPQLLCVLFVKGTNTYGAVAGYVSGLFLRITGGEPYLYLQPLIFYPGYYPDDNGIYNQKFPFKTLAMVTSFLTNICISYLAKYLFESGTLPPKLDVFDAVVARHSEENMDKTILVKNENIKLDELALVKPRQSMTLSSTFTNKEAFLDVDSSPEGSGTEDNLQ
# CHT allo act: human CHT allosteric activation; B-score at 10 µM; CHT-expressing cells, membrane potential dye, choline EC20; active compounds read high; LV-AA mutant CHT in HEK293 cells; Q9GZV3; 310,000 compounds, 0.49% hits;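 active means initial fluorescence not abnormally high and integrated response B-score, plate-corrected, over 3 SD above library mean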
# CHT block conf: human CHT inhibition, confirmatory screen; shares compounds with CHT inh; CHT-expressing cells, choline membrane potential dye; LV-to-AA substituted CHT, HEK293 cells; CHT activity remaining % of control (active compounds read low), % at 10 µM; 2,400 compounds, 70% hits; AID 493221;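 active means choline transporter activity left, mean of duplicates at 10 µM, below buffer-only control mean minus 3 SD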;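 further: depolarization triggered by choline at its EC90 following an EC20 pre-addition; 0% = hemicholinium-3 full block and 100% = buffer-only control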
# HEK293 CHT ctr: CHT inhibitor counter-screen hit in parental HEK293 cells | AID 493222 | membrane potential dye, choline response; active = decrease or increase beyond buffer ±3SD | shares compounds with CHT inh | 2,400 compounds, 4% hits | membrane potential ratio readout (active if shifted either direction beyond buffer ±3SD; no single direction) at 10 µM;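 further: parental cells lack the transporter so any hit is non-specific; ratio is peak minus trough fluorescence over baseline after EC90 choline challenge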
# An asterisk follows results filed as active; i = inactive; nt = not tested or not shown.
SMILES,TMEM16A inh,TMEM16A act,CHT inh,CHT allo act,others
Brc1ccc(C2=Nc3ccccc3C(c3ccncc3)=NN2)cc1,i,i,-11*,i,CHT block conf=i;HEK293 CHT ctr=i
COc1ccc(Cn2c(=O)[nH]c3cc(C(=O)N4CCN(c5ccccc5OC)CC4)ccc3c2=O)cc1,i,i,i,i,
CCc1nnc(NS(=O)(=O)c2ccc(NC(=O)c3cccc(Br)c3)cc2)s1,i,i,-7*,i,CHT block conf=48%*;HEK293 CHT ctr=i
Cc1sc(NC(=O)CN2CCOCC2)nc1-c1ccc2c(c1)CCN2S(=O)(=O)c1ccccc1,25*,i,i,i,
Cc1ccc2c(C)c(C(=O)N(C)C(C)c3ccon3)oc2c1C (configuration not stated),i,i,i,i,
Cc1nnc(SCc2nnc(-c3cccs3)o2)n1C,i,i,-7*,i,CHT block conf=i;HEK293 CHT ctr=i
CC(=O)Nc1cccc(C(=O)NNC(=O)c2ccccc2-n2cccc2)c1,nt,i,nt,nt,
COc1ccc(-c2c[n+]3c(n2-c2ccccc2)SCC3)cc1OC,i,-29*,i,i,
c1cncc(-c2nc(N3CCOCC3)c3c4c(sc3n2)CCC4)c1,i,i,i,i,
CN(C)S(=O)(=O)c1ccc(NC(=O)C2CC3C=CC2C3)cc1 (configuration not stated),i,i,-6.7*,i,CHT block conf=i;HEK293 CHT ctr=i
CSC1=C(C#N)C(c2ccncc2)C(C(=O)Nc2ccccc2)=C(C)N1 (configuration not stated),i,i,-5*,i,CHT block conf=51%*;HEK293 CHT ctr=i
COc1ccccc1OCC(=O)NCCS(=O)(=O)N1CCN(c2ccccc2)CC1,i,i,-6.9*,i,CHT block conf=58%*;HEK293 CHT ctr=i
COCC(=O)NC1CCN(S(=O)(=O)c2cccc(C(C)=O)c2)CC1,i,i,-5.1*,i,CHT block conf=i;HEK293 CHT ctr=i
O=C(NC(=O)c1c(Cl)cccc1Cl)Nc1ccc(Oc2cccnc2)nc1,i,i,i,i,
Cc1csc(C(C)NC(=O)c2ccc(OC3CCN(CCc4ccccc4)CC3)cc2)n1 (configuration not stated),i,i,-6.4*,i,CHT block conf=30%*;HEK293 CHT ctr=2.6*
COc1cccc(NC(=O)c2cncs2)c1,i,i,i,i,
Cn1c(CCN2CCN(c3ccccn3)CC2)nc2cc(NS(=O)(=O)c3ccccc3)ccc21,i,i,i,i,
OCCNCCO,i,i,i,i,
C=CCSc1nsc(NC(=O)Nc2ccc(F)cc2)n1,100*,i,-7.8*,i,CHT block conf=i;HEK293 CHT ctr=i
CCOc1ccccc1/C=C/C(=O)NCC(=O)N1CCC(N(C)C2CCCCC2C)CC1 (configuration not stated),i,i,-5.5*,i,CHT block conf=11%*;HEK293 CHT ctr=i
CC1Cc2c([nH]c(=O)n(-c3ccccc3)c2=O)O1 (configuration not stated),nt,i,nt,nt,
CCCCS(=O)(=O)N1CCN(S(=O)(=O)c2cccs2)CC1,i,i,i,i,
COc1ccc(NS(=O)(=O)c2ccc(N3CCCCC3)c(N)c2)cc1,nt,i,nt,nt,
O=C(CSc1ccc(F)cc1)NCC1(N2CCOCC2)CCCCC1,i,i,i,i,
NC(N)=Nc1nc(CCN2C(=O)c3ccccc3C2=O)cs1,i,i,-6.3*,i,CHT block conf=30%*;HEK293 CHT ctr=i
SMILES,TMEM16A inh,TMEM16A act,CHT inh,CHT allo act,others
CC(CC1C(C#N)=C(N)SC(N)=C1C#N)c1ccccc1 (configuration not stated),100*,i,-5.3*,i,CHT block conf=i;HEK293 CHT ctr=i
CSc1ccccc1C(=O)NCCS(=O)(=O)N1CCN(c2ccc(F)cc2)CC1,i,i,-5.3*,i,CHT block conf=38%*;HEK293 CHT ctr=i
CC1CCN(C(=O)c2ccc3c(c2NCCO)C(=O)c2ccccc2C3=O)CC1,i,i,-6.3*,i,CHT block conf=50%*;HEK293 CHT ctr=2.3*
CCCS(=O)(=O)N1CCN(Cc2ccco2)CC1,i,i,-6.7*,i,CHT block conf=i;HEK293 CHT ctr=i
Nn1c(-c2cccc(O)c2)nnc1-c1cccc(O)c1,nt,i,nt,nt,
O=C(O)c1ccccc1NS(=O)(=O)c1cccc(-n2sc3ccccc3c2=O)c1,i,i,-6.4*,i,CHT block conf=22%*;HEK293 CHT ctr=i
CCOC(=O)c1ccc2c(c1)[nH]c(=S)n2CC,i,i,-5.1*,i,CHT block conf=56%*;HEK293 CHT ctr=i
CN(C)c1ccc(C2/C(=C(/O)c3ccccc3)C(=O)C(=O)N2CCCC(=O)O)cc1 (configuration not stated),i,i,-6.6*,i,CHT block conf=i;HEK293 CHT ctr=i
CNC(CC(=O)c1ccc([N+](=O)[O-])cc1)C(Cl)(Cl)Cl (configuration not stated),25*,i,i,i,
COCCn1c(SCC(=O)N2CCCc3ccccc32)nc2ccccc2c1=O,i,i,-5.2*,i,CHT block conf=i;HEK293 CHT ctr=i
Cc1occc1C(=O)NNS(=O)(=O)c1ccc(Cl)cc1,i,i,-5.4*,i,CHT block conf=27%*;HEK293 CHT ctr=i
CN1CCN(C(=O)CCc2nnc3ccc(N4CCC5(CC4)OCCO5)nn23)CC1,i,i,i,i,
C/C(=N\Nc1nc2c(s1)CCCC2)c1ccc(Cl)cc1,i,-11*,i,i,
C=C[C@](C)(CC[C@@]1(C)C(C)CC(OC2OC(C)C(OC3OC(COC(C)=O)C(O)C(O)C3O)C(O)C2O)[C@@]2(C)C(C)=CCCC12)OC1OC(C)C(O[C@@H]2O[C@@H](C)C(O)C(O)[C@H]2O)C(O)C1O (some centres not stated),nt,i,nt,nt,
COc1ccc(S(=O)(=O)N2CCCCCC2)cc1NC(=O)CN(C)Cc1ccc2c(c1)OCO2,nt,i,nt,nt,
COc1cccc(CN(C)C(=O)c2cc(S(=O)(=O)NC3CCCCC3)ccc2C)c1OC,nt,i,nt,nt,
O=C(NC1CCCCC1)c1ccc(S(=O)(=O)NCc2ccco2)cc1,i,i,-5.5*,i,CHT block conf=i;HEK293 CHT ctr=i
C[C@H](CO)N1C[C@H](C)[C@@H](CN(C)C(=O)Nc2ccccc2)Oc2ccc(NC(=O)Cc3ccccc3)cc2C1=O,nt,i,nt,nt,
COc1ccccc1Nc1nnc(SCC2CCCCO2)s1 (configuration not stated),i,i,-6.3*,i,CHT block conf=57%*;HEK293 CHT ctr=i
CCOc1ccc(OCc2ccc(C(=O)N3CCCC3)o2)cc1,i,i,-8.1*,i,CHT block conf=42%*;HEK293 CHT ctr=i
CCC1=NN2C(=N)/C(=C\c3ccc(SCc4ccco4)o3)C(=O)N=C2S1,i,i,-5.3*,i,CHT block conf=i;HEK293 CHT ctr=i
CCN(CC)CC(=O)Nc1ccc(/C(C)=N/NC2=NCCN2)cc1,i,i,i,i,

# Screens: PubChem, Johns Hopkins Ion Channel Center
